Experimental data from PubChem BioAssay.
Calls of active or inactive are those of the source. Unless noted, how the calls were made is not given here.

Key:
[1] = system: XIP peptide (Xip251-270) binding; test: small-molecule binders of XIP peptide, primary screen, biochemical, small-molecule microarray, fluorescence 635/667 nm, 0.1 µg/mL protein (AID 1182); conditions: fluorescent protein binding, 635 nm, higher = more signal, called active from +8 up or from −8 down
XIP peptide (Xip251-270) = test: small-molecule binders of XIP peptide, primary screen, biochemical, small-molecule microarray, fluorescence 635/667 nm, 0.5 µg/mL protein (AID 1183); conditions: small-molecule microarray binding, fluorescence 635 nm; higher = more signal
[2] = Plasmodium falciparum growth inhibition, primary screen, strain 3D7, DAPI fluorescence, 100 nL (AID 1184);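 further: parasites grown inside human red blood cells in medium with human serum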; conditions: P. falciparum 3D7 growth, 3 d, higher = more signal
[3] = target: Homeobox protein Hox-A13 (Mus musculus) (UniProt Q62424); test: inhibitors of HoxA13-DNA binding, primary screen, biochemical, fluorescence polarization, labeled oligonucleotide (AID 1185); conditions: 15 min, higher = more signal, called active from +8 up or from −8 down
[4] = inhibitors of hydroxyurea-induced Chk1 phosphorylation, primary screen, imaging, HeLa, phospho-Chk1 antibody, percent positive cells (AID 1186); conditions: hydroxyurea-induced phospho-Chk1 immunofluorescence imaging, higher = more signal
[5] = inhibitors of hydroxyurea-induced Chk1 phosphorylation, primary screen, imaging, HeLa, phospho-Chk1 nuclear intensity (AID 1187); conditions: hydroxyurea-induced phospho-Chk1 immunofluorescence imaging, higher = more signal

Homeobox protein Hox-A13 (Mus musculus), sequence (Q62424 whole entry, looked up): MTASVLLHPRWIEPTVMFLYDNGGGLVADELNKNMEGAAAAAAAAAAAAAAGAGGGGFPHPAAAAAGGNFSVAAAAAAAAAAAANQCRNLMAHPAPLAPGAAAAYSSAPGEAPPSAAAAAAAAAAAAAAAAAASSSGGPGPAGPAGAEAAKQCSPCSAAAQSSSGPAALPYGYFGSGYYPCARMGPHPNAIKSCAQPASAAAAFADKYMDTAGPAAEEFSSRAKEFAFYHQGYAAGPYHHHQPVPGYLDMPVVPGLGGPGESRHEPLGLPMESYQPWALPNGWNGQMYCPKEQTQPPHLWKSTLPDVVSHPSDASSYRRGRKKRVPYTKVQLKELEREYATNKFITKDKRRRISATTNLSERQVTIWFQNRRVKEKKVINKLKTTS

Structure (SMILES)	composite z-score [1]	composite z-score (XIP peptide (Xip251-270))	z-score [2]	z-score [3]	z-score [4]	z-score [5]
CCCCC(=C=CC[C@@H](O)c1cccc(OCCO)c1)C[C@@H](O)COCc1ccccc1	-0.0344 (inactive)	0.713	-1.1	-4.82 (inactive)	-0.255 (inactive)	0.827 (inactive)
COc1ccc([Si](C)(C)[C@H]2[C@H](CC(=O)N3Cc4ccccc4C[C@H]3CO)O[C@@]3(C(=O)N(Cc4cccc(N5C(=O)c6cccc7cccc5c67)c4)c4ccccc43)[C@@H]2C)cc1	0.14 (inactive)	0.802	-2.45	-2.56 (inactive)	-0.887 (inactive)	-0.153 (inactive)
COCCCNC(=O)[C@@]1(Sc2ccc(C)cc2)CC(=O)N(C2CCCCC2)[C@@H]1c1ccc(CO)cc1I	-0.159 (inactive)	0.736	-1.39	-5.66 (inactive)	0.46 (inactive)	0.268 (inactive)
C=CCC(OC(C)=O)[C@@H]1[C@@H](N(Cc2ccc(-c3cccc(C(F)(F)F)c3)o2)C(=O)Cc2ccc(OC)cc2)c2cc(OCCCO)ccc2N1C(=O)c1ccc2ccccc2n1 (some centres undefined)	-0.155 (inactive)	-0.118	-2.2	-2.25 (inactive)	0.401 (inactive)	0.966 (inactive)
CCCCNC(=O)c1ccc(C#C[Si](C)(C)C)c(OC(C)=O)c1	-0.0158 (inactive)	-0.351	-1.27	-4.82 (inactive)	0.0588 (inactive)	0.103 (inactive)
C=CCOC(=O)[C@@H]1[C@H]2C(=O)O[C@H](c3ccccc3)[C@H](c3ccccc3)N2[C@H](c2ccc(OCCOC(=O)[C@H]3C[C@H]4C(=O)NCC(=O)N4[C@H]3c3ccc(O)cc3)cc2)[C@@]12C(=O)Nc1ccc(I)cc12	1.34 (inactive)	0.868	-1.69	1.52 (inactive)	-0.804 (inactive)	-0.762 (inactive)
C=C(/C(=C/C[C@H](OC(=O)c1ccncc1)c1ccccc1OCCO)c1cc(C(=O)OC)ccc1OC)C(C)C	-0.0121 (inactive)	0.605	-2.85	-4.77 (inactive)	-0.529 (inactive)	-0.789 (inactive)
C=C(CCCC)/C(=C/C[C@H](OC(C)=O)c1cccc(OCCO)c1)c1cc(C(=O)OC)ccc1OC	0.0894 (inactive)	-0.185	-2.35	-4.24 (inactive)	0.0786 (inactive)	0.307 (inactive)
CN1C(=O)C2C(C1=O)C1C=C(c3ccc(CO)cc3)C2C(c2cccs2)N1C (centres undefined)	0.482 (inactive)	-0.202	-2.32	-6.12 (inactive)	-0.89 (inactive)	-0.76 (inactive)
COc1cc2c(cc1O)C(c1ccc(CN3CCCC3)cc1)N(Cc1ccc([N+](=O)[O-])o1)CC2 (centres undefined)	0.119 (inactive)	-0.0067	-0.672	-7.64 (inactive)	0.191 (inactive)	0.134 (inactive)
Cc1ccc(S[C@]2(C(=O)NCC(F)(F)F)CC(=O)N(C3CCCCC3)[C@@H]2c2ccc(CO)cc2)cc1	0.23 (inactive)	0.201	-0.703	-3.04 (inactive)	-0.418 (inactive)	-0.25 (inactive)
COC(=O)[C@@]1(Cc2ccccc2CN=[N+]=[N-])COC(c2ccc(OCCCO)cc2)=N1	1.31 (inactive)	0.871	-1.3	-4.77 (inactive)	-0.184 (inactive)	0.0494 (inactive)
Cc1ccc(S[C@]2(C(=O)NCCN3CCOCC3)CC(=O)N(C3CCCCC3)[C@@H]2c2ccc(CO)cc2I)cc1	0.825 (inactive)	0.657	-1.92	-5.68 (inactive)	0.134 (inactive)	0.114 (inactive)
CC=CC(O)C1C=CC2C(=O)N(C)C(=O)C2N1NC(=O)OC(C)(C)C (centres undefined)	-0.3 (inactive)	0.335	0.675	-1.46 (inactive)	0.698 (inactive)	-0.0345 (inactive)
COCCOC(=O)N1C(=O)[C@@]2(c3cc(C#CCC(C(=O)OC)C(=O)OC)ccc31)[C@H](c1ccc(OCCO)cc1)N1[C@H](c3ccccc3)[C@H](c3ccccc3)OC(=O)[C@H]1[C@@H]2C(=O)N1CCCCCCC1	0.836 (inactive)	0.523	-2.09	-15.5 (active)	-0.181 (inactive)	0.106 (inactive)
CCCCC(O)C1C=CC2C(=O)NC(=O)C2N1Nc1ccc(Cl)cc1Cl (centres undefined)	-0.0109 (inactive)	-0.405	-0.565	-4.78 (inactive)	-0.515 (inactive)	-0.438 (inactive)
C=C(CCCC)C(=O)CC[C@H](OC(C)=O)c1ccccc1OCCO	0.551 (inactive)	0.439	-2.52	-5.49 (inactive)	-0.384 (inactive)	0.126 (inactive)

Structure (SMILES)	composite z-score [1]	composite z-score (XIP peptide (Xip251-270))	z-score [2]	z-score [3]	z-score [4]	z-score [5]
CC(C)C[C@H]1NC(=O)[C@H](Cc2ccccc2)NC(=O)[C@@]23C(=O)N[C@@H](Cc4ccccc4)C2[C@H](C)[C@@]2(C)O[C@H]2C3/C=C/C/C=C\CNC1=O (some centres undefined)	0.252 (inactive)	0.718	-0.799	-7.8 (inactive)	-0.157 (inactive)	0.005 (inactive)
O=C1N(CCS(=O)(=O)c2ccccc2)c2ccccc2[C@@H]2OC(c3ccc(OCCCO)cc3)=N[C@]12CCS(=O)(=O)c1ccccc1	3.92 (inactive)	0.83	-2.18	0.806 (inactive)	0.38 (inactive)	0.682 (inactive)
C[N+](C)(C)CCCC[C@@H]1NC(=O)[C@H]2C[C@@H](C(=O)NCCCCCNC(=O)CS)[C@@H](c3ccc(O)cc3)N2C1=O	0.949 (inactive)	0.696	-0.0941	-0.677 (inactive)	0.0225 (inactive)	0.579 (inactive)
CN1C(=O)[C@]2(CCC(=O)OC(C)(C)C)N=C(c3ccc(OCCCO)cc3)O[C@@H]2c2ccccc21	0.0974 (inactive)	0.654	-1.56	-5.26 (inactive)	-0.0356 (inactive)	0.25 (inactive)
C[C@@H](OCc1ccccc1)C1NC(=O)[C@@]23C(=O)N[C@@H](Cc4ccccc4)C2[C@H](C)[C@@]2(C)O[C@H]2C3/C=C/C/C=C\CNC(=O)[C@H](Cc2ccccc2)NC1=O (some centres undefined)	-0.0678 (inactive)	-0.0412	-2.45	-5.7 (inactive)	0.0781 (inactive)	0.544 (inactive)
C=CCC(OC(C)=O)[C@@H]1[C@@H](N(Cc2cc3ccccc3o2)C(=O)Cc2ccc(OC)cc2)c2cc(OCCCO)ccc2N1C(=O)Cc1ccc2ccccc2c1 (some centres undefined)	-0.324 (inactive)	-0.375	-2.15	-1.62 (inactive)	0.405 (inactive)	0.517 (inactive)
CC(=O)n1cc(C(O)C2C=CC3C(=O)N(c4ccccc4)C(=O)C3N2Nc2ccccc2F)c2ccccc21 (centres undefined)	0.0433 (inactive)	0.752	-0.153	-4.01 (inactive)	-0.0566 (inactive)	0.153 (inactive)
O=C1OCCC=C[C@H]2OC34C=CCN(CCN5CCOCC5)C(=O)[C@H]3N(CCCO)C(=O)[C@@H]4C12 (some centres undefined)	0.186 (inactive)	0.0388	-1.72	-3.86 (inactive)	-0.46 (inactive)	-0.374 (inactive)
C[C@H]1NC(=O)C([C@@H](C)OCc2ccccc2)NC(=O)[C@@]23C(=O)N[C@@H](Cc4ccccc4)C2[C@H](C)[C@@]2(C)O[C@H]2C3/C=C/C/C=C\CNC1=O (some centres undefined)	-0.113 (inactive)	-0.417	-2.93	-6.74 (inactive)	0.314 (inactive)	0.451 (inactive)
C=CC[C@]1(C(=O)N(C)C)COC(c2ccc(OCCCO)cc2)=N1	0.113 (inactive)	0.907	-1.7	-2.35 (inactive)	-0.491 (inactive)	-0.146 (inactive)
CCCCN1CC=CC23O[C@@H]4C=CCOC(=O)[C@@H]4[C@H]2C(=O)N(CCO)[C@@H]3C1=O (some centres undefined)	0.64 (inactive)	-0.964	1.12	-3.84 (inactive)	-0.338 (inactive)	-0.424 (inactive)
O=C(NCCO)C1=C[C@H](Oc2ccccc2I)[C@@H](O)[C@H](NCc2ccc(F)cc2)C1	0.234 (inactive)	-0.875	-1.61	-6.81 (inactive)	0.079 (inactive)	-0.34 (inactive)
O=C1O[C@@H](c2ccccc2)[C@@H](c2ccccc2)N2[C@@H](c3ccc(OCCO)cc3)[C@]3(C(=O)Nc4ccc(C#CCCO)cc43)[C@@H](C(=O)Nc3nc4ccccc4s3)[C@H]12	0.469 (inactive)	0.487	-1.86	1.8 (inactive)	-0.234 (inactive)	-0.41 (inactive)
CC(C)C[C@@H]1NC(=O)[C@@H]2C[C@H](C(=O)NCCCC[N+](C)(C)C)[C@H](c3ccc(O)cc3)N2C1=O	1.03 (inactive)	0.858	-0.174	-1.73 (inactive)	0.757 (inactive)	0.0766 (inactive)
COC(=O)[C@@]1(Cc2ccccc2)[C@@H]2[C@@H](CC(=O)[C@H]2CC(=O)C(=O)N(C)C)CN1C(=O)c1ccccc1	-0.282 (inactive)	-0.0913	-1.23	-4.98 (inactive)	0.273 (inactive)	0.082 (inactive)
C=C(CC1([C@@H](NP(=O)(c2ccccc2)c2ccccc2)[C@H]2C[C@@H]2CCN(C(=O)OCC)S(=O)(=O)c2ccc(C)cc2)CC1)c1ccccc1	0.43 (inactive)	0.666	-1.75	-2.18 (inactive)	-0.215 (inactive)	-0.0171 (inactive)
CC(C)[Si](C#CCCCC#N)(O[C@H](c1ccccc1)c1cn([C@H](C)c2ccccc2)nn1)C(C)C	-0.301 (inactive)	0.415	-0.133	-0.445 (inactive)	-0.228 (inactive)	-0.174 (inactive)
